# Values joined by “and” are separate entries in the source; they are usually repeats but may differ in a detail not shown here. Equal entries are not always repeated. Where two headings read alike, the source gives them in different places.
# Tests used:
# [1] = test system: T1, PFTK1; settings: concentration: 1 μM, replicates: in singlicate, n = 1
# T1 construct: gene CDK14
# [2] = test system: PHKG1; settings: concentration: 1 μM, replicates: in singlicate, n = 1
# [3] = test system: PHKG2; settings: concentration: 1 μM, replicates: in singlicate, n = 1
# [4] = test system: PIK3C2B; settings: concentration: 1 μM, replicates: in singlicate; n = 1
# [5] = test system: PIK3C2G; settings: concentration: 1 μM, replicates: in singlicate, n = 1
# [6] = test system: PIK3CA; settings: concentration: 1 μM, replicates: in singlicate, n = 1
# [7] = test system: PIK3CB; settings: concentration: 1 μM, replicates: in singlicate, n = 1
# [8] = test system: PIK3CD; settings: concentration: 1 μM, replicates: in singlicate; n = 1
# [9] = test system: PIK3CG; settings: concentration: 1 μM, replicates: in singlicate, n = 1
# [10] = test system: T2, PIK4CB; settings: concentration: 1 μM, replicates: in singlicate, n = 1
# T2 construct: gene PI4KB
# 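Note: KINOMEscan kinase panel screen.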
compound,measurement,setting,value
COc1cc2ncn(-c3cc(OCc4sccc4Cl)c(C(N)=O)s3)c2cc1OC [GSK448459],%Inh,[1],12%
same,%Inh,[2],0%
same,%Inh,[3],0%
same,%Inh,[4],15%
same,%Inh,[5],0%
same,%Inh,[6],0%
same,%Inh,[7],0%
same,%Inh,[8],30%
same,%Inh,[9],35%
same,%Inh,[10],0%
O=C1Cc2cc(Nc3nc(NCc4cccc(S(=O)(=O)C(F)(F)F)c4)ncc3C(F)(F)F)ccc2N1,%Inh,[1],0%
same,%Inh,[2],3%
same,%Inh,[3],0%
same,%Inh,[4],0%
same,%Inh,[5],0%
same,%Inh,[6],0%
same,%Inh,[7],0%
same,%Inh,[8],13%
same,%Inh,[9],8%
same,%Inh,[10],4%
O=c1cc(N2CCOCC2)nc2n(Cc3cccc(F)c3)ccn12 [GSK2297430],%Inh,[1],12%
same,%Inh,[2],0%
same,%Inh,[3],0%
same,%Inh,[4],0%
same,%Inh,[5],0%
same,%Inh,[6],0%
same,%Inh,[7],99%
same,%Inh,[8],6%
same,%Inh,[9],0%
same,%Inh,[10],0%
CN1c2ccc(CNc3ccc(F)cc3)cc2-c2c(cnn2C)S1(=O)=O,%Inh,[1],0%
same,%Inh,[2],0%
same,%Inh,[3],0%
same,%Inh,[4],19%
same,%Inh,[5],41%
same,%Inh,[6],0%
same,%Inh,[7],0%
same,%Inh,[8],0%
same,%Inh,[9],0%
same,%Inh,[10],0%
NCCNS(=O)(=O)c1ccc(-c2ccnc3[nH]ccc23)cc1 [GSK977617],%Inh,[1]; 1 µM,16% and 27%
same,%Inh,[2]; 1 µM,45% and 25%
same,%Inh,[3]; 1 µM,75% and 60%
same,%Inh,[4],0%
same,%Inh,[5]; 1 µM,32% and 12%
same,%Inh,[6]; 1 µM,0% and 3%
same,%Inh,[7]; 1 µM,43% and 15%
same,%Inh,[8],0%
same,%Inh,[9]; 1 µM,80% and 68%
same,%Inh,[10]; 1 µM,64% and 26%
[2H]C([2H])(c1cccc(C(F)(F)F)c1C)n1ccn2c(=O)nc(N3CCOCC3)cc12 [GSK2336394],%Inh,[1],12%
same,%Inh,[2],0%
same,%Inh,[3],0%
same,%Inh,[4],0%
same,%Inh,[5],0%
same,%Inh,[6],0%
same,%Inh,[7],97.5%
same,%Inh,[8],38%
same,%Inh,[9],0%
same,%Inh,[10],0%
N#Cc1c(N2CCOCC2)sc(-c2ccn[nH]2)c1-c1ccc(Cl)cc1,%Inh,[1],19%
same,%Inh,[2],9%
same,%Inh,[3],0%
same,%Inh,[4],31%
same,%Inh,[5],37%
same,%Inh,[6],90%
same,%Inh,[7],97%
same,%Inh,[8],46%
same,%Inh,[9],20%
same,%Inh,[10],16%
COC(=O)Nc1nc2cc(Oc3ccc(NC(=O)Nc4cc(F)ccc4F)cc3)ccc2[nH]1.Cl [GW701424],%Inh,[1],19%
same,%Inh,[2],0%
same,%Inh,[3],0%
same,%Inh,[4],0%
same,%Inh,[5],0%
same,%Inh,[6],0%
same,%Inh,[7],0%
same,%Inh,[8],0%
same,%Inh,[9],0%
same,%Inh,[10],0%
Cl.Cl.Cl.Fc1ccc(-c2ncn(C3CCNCC3)c2-c2ccnc(Nc3ccccc3)n2)cc1 [SB-238039],%Inh,[1]; 1 µM,16% and 0%
same,%Inh,[2]; 1 µM,4% and 0%
same,%Inh,[3],0%
same,%Inh,[4],0%
same,%Inh,[5],0%
same,%Inh,[6]; 1 µM,6% and 0%
same,%Inh,[7]; 1 µM,0% and 13%
same,%Inh,[8],0%
same,%Inh,[9]; 1 µM,0% and 26%
same,%Inh,[10]; 1 µM,7% and 34%
C[C@@H](Oc1cc(-n2cnc3ccc(NC(=O)NC(C)(C)C)cc32)sc1C(N)=O)c1ccccc1Cl [GSK346294],%Inh,[1],24%
same,%Inh,[2],0%
same,%Inh,[3],13%
same,%Inh,[4],0%
same,%Inh,[5],0%
same,%Inh,[6],3%
same,%Inh,[7],5%
same,%Inh,[8],0%
same,%Inh,[9],6%
same,%Inh,[10],0%
O=C(NCCCN1CCOCC1)c1cccc(Nc2nccc(Nc3ccc(Oc4ccccc4)cc3)n2)c1 [GW663929],%Inh,[1],43%
same,%Inh,[2],0%
same,%Inh,[3],14%
same,%Inh,[4],6%
same,%Inh,[5],0%
same,%Inh,[6],12%
same,%Inh,[7],18%
same,%Inh,[8],7%
same,%Inh,[9],11%
same,%Inh,[10],21%
CSc1ccc(-c2cc3ncnc(SCC(=O)O)c3s2)cc1,%Inh,[1],3%
same,%Inh,[2],0%
same,%Inh,[3],0%
same,%Inh,[4],0%
same,%Inh,[5],0%
same,%Inh,[6],0%
same,%Inh,[7],0%
same,%Inh,[8],8%
same,%Inh,[9],2%
same,%Inh,[10],0%
COc1ccc(Nc2nccc(N3CCC(NC(=O)Nc4cccc(C(C)=O)c4)C3)n2)cc1 (centres unmarked) [GSK1379731],%Inh,[1],3%
same,%Inh,[2],0%
same,%Inh,[3],0%
same,%Inh,[4],0%
same,%Inh,[5],0%
same,%Inh,[6],0%
same,%Inh,[7],0%
same,%Inh,[8],0%
same,%Inh,[9],0%
same,%Inh,[10],0%
Cc1ccc(NC(=O)c2ccnc(N3CCN(C)CC3)c2)cc1-c1ccc(C(=O)NCC2CC2)cc1 [GW775604],%Inh,[1],0%
same,%Inh,[2],0%
same,%Inh,[3],0%
same,%Inh,[4],0%
same,%Inh,[5],0%
same,%Inh,[6],0%
same,%Inh,[7],0%
same,%Inh,[8],0%
same,%Inh,[9],0%
same,%Inh,[10],0%
Cn1ccc2ncnc(Oc3ccc(NC(=O)Nc4ccncc4)c(Cl)c3)c21,%Inh,[1],0%
same,%Inh,[2],0%
same,%Inh,[3],5%
same,%Inh,[4],16%
same,%Inh,[5],43%
same,%Inh,[6],11%
same,%Inh,[7],0%
same,%Inh,[8],26%
same,%Inh,[9],26%
same,%Inh,[10],0%
Cc1ccc(C(=O)NCC(N)=O)cc1-n1c(C)cc(OCc2ccc(F)cc2F)c(Br)c1=O,%Inh,[1],26%
same,%Inh,[2],9%
same,%Inh,[3],1%
same,%Inh,[4],0%
same,%Inh,[5],51%
same,%Inh,[6],0%
same,%Inh,[7],0%
same,%Inh,[8],30%
same,%Inh,[9],0%
same,%Inh,[10],0%
O=C(Nc1cccc(-c2nn3ncccc3c2-c2ccnc(Nc3cccc(C(F)(F)F)c3)n2)c1)c1c(F)cccc1F [GSK299495],%Inh,[1],11%
same,%Inh,[2],0%
same,%Inh,[3],0%
same,%Inh,[4],0%
same,%Inh,[5],0%
same,%Inh,[6],0%
same,%Inh,[7],0%
same,%Inh,[8],25%
same,%Inh,[9],0%
same,%Inh,[10],0%
